Source: PubChem BioAssay
CHT PAM: allosterically activates the human high affinity choline transporter; Q9GZV3; CHT-expressing cells, membrane potential dye, choline EC20; active compounds read high; LV-AA mutant CHT in HEK293 cells; B-score at 10 µM; 310,000 compounds, 0.49% hits; AID 488977;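 active = initial fluorescence not abnormally high and integrated response B-score, plate-corrected, over 3 SD above library mean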
Target sequence (Q9GZV3 whole entry, looked up): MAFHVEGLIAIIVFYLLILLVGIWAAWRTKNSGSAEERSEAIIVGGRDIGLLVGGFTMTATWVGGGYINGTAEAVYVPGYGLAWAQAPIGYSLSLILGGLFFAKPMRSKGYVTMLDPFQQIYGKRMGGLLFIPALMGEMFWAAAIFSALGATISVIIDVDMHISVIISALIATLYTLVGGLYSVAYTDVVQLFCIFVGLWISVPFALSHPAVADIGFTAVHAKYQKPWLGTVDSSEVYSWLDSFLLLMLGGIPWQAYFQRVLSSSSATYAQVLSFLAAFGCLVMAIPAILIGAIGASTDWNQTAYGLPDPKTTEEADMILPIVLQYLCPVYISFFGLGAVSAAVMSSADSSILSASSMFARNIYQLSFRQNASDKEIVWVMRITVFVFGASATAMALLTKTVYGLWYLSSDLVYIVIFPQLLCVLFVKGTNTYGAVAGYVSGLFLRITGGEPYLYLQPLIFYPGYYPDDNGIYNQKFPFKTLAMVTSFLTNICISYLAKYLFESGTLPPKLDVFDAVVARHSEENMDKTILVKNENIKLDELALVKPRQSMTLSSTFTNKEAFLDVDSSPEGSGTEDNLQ
SUMO Mot1 rescue: blocks SUMOylation pathway, rescuing yeast Mot1-301 growth. S. cerevisiae Mot1-301 growth rescue, ATP luminescence, 38.5C; percent above DMSO median, 100 means doubled. growth rescue, % at 18.8 µM. 320,000 compounds, 1% hits. AID 2716;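 active = every valid replicate shows activation above 250% relative to neutral control wells; inactive = the rest, any valid replicate at or below 250%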;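 also: OY570 slx delta 5 strain wells were the positive control but not used for scaling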
CHT block: inhibitors of human choline transporter CHT; Q9GZV3; CHT-expressing cells, membrane potential dye, choline response; active compounds read low; B-score at 10 µM; 310,000 compounds, 0.86% hits; AID 488975;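 active = B-score over 3 SD under the library average, and starting fluorescence ratio not unusually high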;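 also: choline stimulus applied at its EC90 after an EC20 pre-addition; B-score computed on integrated fluorescence ratio after choline addition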
MEKK2 mut-MEK5: signal of MEK5 binding to mutant human MEKK2 PB1 domain. bead flow cytometry, Alexa488-MEK5 binding to MEKK2 mutant. percent response, % at 10 µM. 290,000 compounds, 0.35% hits. AID 1530; in the data active = percent response above about 24%, passing the limit was not always enough
MEKK2wt PB1 HTS: raises or lowers MEK5 binding to wildtype human MEKK2 PB1 domain; bead flow cytometry, Alexa488-MEK5 binding to MEKK2 WT; actives lie on both sides; 290,000 compounds, 1.1% hits; Q9Y2U5; binding response (% of control), % at 10 µM; AID 1531; in the data active = binding response below about 67% or above about 130%
MEKK3 PB1 HTS: modulators (inhibitors or enhancers) of MEK5 binding to human MEKK3 PB1 domain | bead-based flow cytometry, Alexa488-MEK5 binding to MEKK3; actives lie on both sides; 0 = blocked by unlabeled MEK5, 100 = vehicle | Q99759 | AID 1529 | 290,000 compounds, 1.4% hits | binding response (% of control), % at 10 µM;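 active = binding response more than 3 SD above or below the average of its plate-row segment, actives on both sides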;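 also: Alexa488 bead fluorescence after subtracting the streptavidin-only scavenger bead signal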
MEKK2wt confirm: raises or lowers MEK5 binding to wildtype human MEKK2, retest; shares compounds with MEKK3 PB1 HTS; bead flow cytometry, Alexa488-MEK5 binding to MEKK2 WT; actives lie on both sides; binding response (% of control), % at 10 µM; 5,900 compounds, 2.4% hits; AID 1892; in the data active = binding response below about 16% or above about 210%; inactive = in between
MEKK2mut-MEK5: signal of MEK5 binding to mutant human MEKK2, retest | shares compounds with MEKK3 PB1 HTS | bead flow cytometry, Alexa488-MEK5 binding to MEKK2 mutant | percent response, % at 10 µM | 5,900 compounds, 2% hits | AID 1893; in the data active = percent response mostly above about 71%, no sharp cut-off; inactive = mostly below about 38%;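 also: higher means compound restores mutant binding toward wildtype level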
MEKK3-MEK5 inh: confirmation of inhibitors of MEK5 binding to human MEKK3; bead flow cytometry, Alexa488-MEK5 binding to MEKK3; active compounds read low; binding response (% of control), % at 10 µM; shares compounds with MEKK3 PB1 HTS; 5,900 compounds, 1.8% hits;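 active = binding response below 72% of control, or above a set upper limit, though filed actives all read lower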;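 also: 100% = DMSO only wells and 0% = binding blocked by excess unlabeled MEK5; lower values mean stronger disruption of MEK5 binding to MEKK3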
* = called active by the depositor; i = inactive; x = no result given; ! = not active in a repeat; [ ] = dose if it differs, or a comment. Compounds with a hit are over-represented: about 4.1% of the library has one in this group of screens.

SMILES | CHT PAM | SUMO Mot1 rescue | CHT block | MEKK2 mut-MEK5 | MEKK2wt PB1 HTS | MEKK3 PB1 HTS | MEKK2wt confirm | MEKK2mut-MEK5 | MEKK3-MEK5 inh
COc1ccc(CNCCc2c(C)[nH]c3ccc(OC(F)(F)F)cc23)c(OC)c1 | i | 2 | i | 19 | 139* | 95 | 144 | 18 | 104
Cn1cc(C(=O)OCC(=O)NC2CCCCC2)c2ccccc21 | x | -16 | x | x | x | x | x | x | x
COc1cc2c3cc1Oc1cc(ccc1O)C[C@@H]1c4c(cc(OC)c(O)c4Oc4ccc(cc4)C[C@H]3N(C)CC2)CCN1C | i | 202 | i | 10 | 134* | 107 | 118 | 8 | 97
O=C(COc1ccccc1)N1CCN(Cc2c[nH]c3ccccc23)CC1 | i | -18 | i | -5 | 100 | 94 | x | x | x
Clc1ccc(C(Cn2ccnc2)OCc2csc3c(Cl)cccc23)c(Cl)c1 (stereo not drawn) | i | -8 | i | x | x | x | x | x | x
CC/C(=N\Nc1cccc2ccccc12)c1c(O)[nH]c(=O)[nH]c1=O | i | 196 | i | 3 | 36*[inhibitor] | 97 | 89 | -14 | 95
COc1ccccc1CN1CCN(C(=O)COc2ccc3ccccc3c2)CC1 | i | -2 | i | 0 | 103 | 105 | x | x | x
CC(C)COc1ccc(C2(C#N)CC[N+](C)(C)CC2)cc1 | i | 8 | i | -17 | 85 | 80*[inhibitor] | 100 | 2 | 101
O=c1ccc2cc(O[C@@H]3O[C@@H](CO)[C@H](O)[C@@H](O)[C@@H]3O)c(O)cc2o1 | i | -12 | i | -1 | 102 | 102 | x | x | x
Cc1ccc(CN2C3CCCC2CC(NC(=S)NCc2ccccc2)C3)cc1 (stereo not drawn) | i | -5 | i | 62* | 195* | 110 | 140 | 17 | 103
Cn1cccc1/C=C1/C(=O)NC(=S)N(Cc2ccc(F)cc2)C1=O | i | 24 | i | -19 | 56*[inhibitor] | 88 | 98 | 0 | 98
c1ccc(CCCN2CCN(CCOC(c3ccccc3)c3ccccc3)CC2)cc1 | i | 4 | i | 8 | 162* | 108 | 130 | 27 | 103
c1ccc2c(c1)[nH]c1cnccc12 | i | -11 | i | 4 | 102 | 94 | x | x | x
CC1(c2ccccc2)NCCN2C(=O)CSC21 (stereo not drawn) | i | -8 | i | 2 | 98 | 102 | x | x | x
COc1ccc2[nH]c(C)c(CCNCc3cc(OC)c(OC)c(OC)c3)c2c1 | i | -6 | i | -12 | 94 | 96 | x | x | x
CC(C)N1CC=C(c2c[nH]c3ccccc23)CC1 | i | 11 | i | 2 | 105 | 103 | x | x | x
Cc1c2ccncc2c(C)c2c1[nH]c1ccccc12 | i | 15 | i | 28* | 201* | 72*[inhibitor] | 195 | 58 | 105
COc1ccc(OC)c(CN2CCN(C(=O)Cc3ccccc3)CC2)c1 | i | -12 | i | 1 | 101 | 105 | x | x | x
COc1cccc(NP(=O)(Oc2ccccc2Cl)Oc2ccccc2Cl)c1 | i | -30 | i | 1 | 109 | 137* | 101 | -7 | 104
NC1C2CN3CCN(C2)CC1(c1ccccc1)C3 (stereo not drawn) | i | 39 | i | -2 | 98 | 97 | x | x | x
CN(C)CCN=Cc1c(O)n(-c2cccc(C(F)(F)F)c2)c(=O)[nH]c1=O | i | 52 | i | -20 | -2.0*[inhibitor] | 2.0*[inhibitor] | 98 | 4 | 101
O=P1(NCc2ccco2)COc2ccccc2OC1 | i | -12 | i | -9 | 89 | 93 | x | x | x
O=C1/C(=C/c2ccncc2)N2CCC1CC2 | i | 51 | i | -9 | 87 | 87 | x | x | x
COc1ccc(C(CNC(=O)c2ccc3c(c2)CCC3)N(C)C)cc1 (stereo not drawn) | i | -21 | i | 7 | 100 | 100 | x | x | x
Oc1ccc2c3c1OC1C(O)CC[C@@]4(O)[C@@H](C2)N(CC2CCC2)CC[C@]314 (stereo partly drawn) | i | 29 | i | -1 | 53*![inhibitor] | 70 | 115 | 9 | 108
SMILES | CHT PAM | SUMO Mot1 rescue | CHT block | MEKK2 mut-MEK5 | MEKK2wt PB1 HTS | MEKK3 PB1 HTS | MEKK2wt confirm | MEKK2mut-MEK5 | MEKK3-MEK5 inh
COc1ccccc1N1C(=O)CC(=O)NC1=O | i | -2 | i | 1 | 105 | 104 | x | x | x
C1=C(c2c[nH]c3ccccc23)CCNC1 | i | 107 | i | 99* | 173* | 107 | 122 | 8 | 105
C=CCN1C(=O)/C(=C/c2cc(C)n(-c3ccccn3)c2C)C(=O)NC1=S | i | 5 | i | -2 | 61*[inhibitor] | 94 | 96 | -2 | 100
CC(NCc1cccc(Cl)c1Cl)C(O)c1ccccc1 (stereo not drawn) | i | -24 | i | 5 | 43*[inhibitor] | 102 | 103 | 2 | 104
CCOC(=O)C1(c2ccccc2)CCN(CCC(=O)Nc2ccc(F)cc2)CC1 | x | 10 | x | x | x | x | x | x | x
Cc1nc2ccccc2c(=O)n1-c1cc([N+](=O)[O-])cc([N+](=O)[O-])c1 | i | 1 | i | 8 | 104 | 106 | x | x | x
CC(C)CN1CCN(Cc2cccc3c2OCO3)CC1CCO (stereo not drawn) | i | 0 | i | x | x | x | x | x | x
COc1ccc2[nH]c3c(c2c1)CCNC3C (stereo not drawn) | i | 2 | i | 6 | 111 | 103 | x | x | x
CCc1ccc(NP(=O)(Oc2ccccc2F)Oc2ccccc2F)cc1 | i | -5 | i | -27 | -3.0*[inhibitor] | 1.0*[inhibitor] | 100 | -7 | 102
COc1cc(N2CCOCC2)ccc1/C=C1\C(=O)NC(=O)N(C2CCCCC2)C1=O | i | -7 | i | -1 | 105 | 130* | 96 | -1 | 98
CCC(N)Cc1c[nH]c2ccccc12 (stereo not drawn) | x | x | x | -7 | 74 | 64*[inhibitor] | 103 | 2 | 100
CC1(C)C2SCC(=O)N2CCN1CC(=O)NN (stereo not drawn) | i | 0 | i | 25 | 122 | 128* | 96 | -1 | 97
